# Results taken from PubChem BioAssay (NCATS).
# Values without a mark were called inactive. Results filed as inconclusive are left out. Activity calls are given as the source filed them. The call rests on the fitted dose curve; in most records, active means well fitted curve in the direction sought with a large enough effect; inconclusive means small, poorly fitted or top-dose-only effect, or another doubt; inactive means no such curve, though single readings can be large; an effect the other way counts as inactive or inconclusive.
# Tests used:
# [1] = Primary qHTS for inhibitors of nuclear receptor binding SET domain protein 2 (NSD2) in an isogenic RCH-ACV NSD2 p.E1099K mutant (9B) (AID 1645876); further: nearly all actives have a fitted effect of over 70% in size; further: potency means the concentration at half of the fitted maximal effect
# [2] = Primary qHTS for inhibitors of nuclear receptor binding SET domain protein 2 (NSD2) in an RCH-ACV wild type WT cells (2C) (AID 1645877); further: nearly all actives have a fitted effect of over 70% in size; further: potency means the concentration at half of the fitted maximal effect
# [3] = target: Glutathione peroxidase 1 (Homo sapiens) (UniProt P07203); assay: Primary qHTS Assay for Inhibitors of Recombinant Selenoprotein Glutathione Peroxidase 1 (GPX1) (AID 1845191); further: nearly all actives have a fitted effect of over 65% in size; on activity, negative = inhibition: on the % scale 0 is the no-effect control and ±100 the full control effect
# Glutathione peroxidase 1 (Homo sapiens), sequence (P07203 whole entry, looked up): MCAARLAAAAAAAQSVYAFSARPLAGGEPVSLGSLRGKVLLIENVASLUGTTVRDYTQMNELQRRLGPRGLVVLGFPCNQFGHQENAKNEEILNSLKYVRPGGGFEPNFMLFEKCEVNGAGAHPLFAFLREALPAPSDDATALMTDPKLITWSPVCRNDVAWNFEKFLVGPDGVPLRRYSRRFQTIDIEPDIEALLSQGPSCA
# How it was run: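 GPX1 10 nM, GR 100 nM, GSH 1 mM, NADPH 0.5 mM, CHP 0.5 mM (final). 30-min cpd preincubation, RT. Ex340/Em450 read t=0, t=15 min.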
# [4] = target: Phospholipid hydroperoxide glutathione peroxidase GPX4 (Homo sapiens) (UniProt P36969); assay: Primary qHTS Assay for Inhibitors of Recombinant Selenoprotein Glutathione Peroxidase 4 (GPX4) (AID 1845192); further: nearly all actives have a fitted effect of over 65% in size; on activity change, negative = inhibition: on the % scale 0 is the no-effect control and ±100 the full control effect
# Phospholipid hydroperoxide glutathione peroxidase GPX4 (Homo sapiens), sequence (P36969 whole entry, looked up): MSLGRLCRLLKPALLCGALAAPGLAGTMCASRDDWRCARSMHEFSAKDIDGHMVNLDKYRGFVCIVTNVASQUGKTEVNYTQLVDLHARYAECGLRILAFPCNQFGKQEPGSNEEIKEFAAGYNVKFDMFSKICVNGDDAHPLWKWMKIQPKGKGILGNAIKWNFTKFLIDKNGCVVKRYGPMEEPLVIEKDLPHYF
# How it was run: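 qHTS, GR-coupled: GPX4 200 nM + cpd 30 min RT → GSH 1 mM, NADPH 0.5 mM, GR 100 nM → CHP 0.5 mM start; fluor 340/450 at t0 and t15 min; no-enzyme wells as control.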
# [5] = target: Luciferin 4-monooxygenase (Photinus pyralis) (UniProt P08659); assay: Primary firefly luciferase (FLuc) qHTS assay for identification of artifact compounds. (AID 1845220); settings: outcome: dose series up to 54.1 µM unless noted;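 further: plate controls were DMSO vehicle for no effect and no enzyme for full effect; nearly all actives have a fitted effect of over 60% in size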
# How it was run: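 Reaction readout was CCD-imaged luminescence, taken 5 min after adding 10 nM purified firefly enzyme to compound-treated wells holding 10 uM luciferin and ATP in pH 7.6 buffer.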
# [6] = Primary fluorescence-based thiol-reactive (MSTI) qHTS assay for identification of artifact compounds. (AID 1845221); further: nearly all actives have a fitted effect of over 65% in size; further: potency means the concentration at half of the fitted maximal effect;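 on activity change, negative = thiol reactive: thiol-reactive compounds lower the probe fluorescence signal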
# How it was run: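 In PBS pH 7.4 with 2% DMSO, each compound met 4 uM MSTI for one hour at ambient temperature, shielded from light, before fluorescence detection.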
# [7] = system: Nanoluciferase (engineered Oplophorus gracilirostris luciferase); assay: Primary Nanoluciferase (NLuc) qHTS assay for identification of artifact compounds. (AID 1845222);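 further: NLuc secreted into diluted conditioned medium of S16 cells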
# How it was run: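 Concentration-response data were obtained by luminescence after 5 min with Nano-Glo substrate at 1:100. The enzyme was diluted S16 NLuc-expressing cell medium, preincubated with compound for 15 min at RT. Curves were fitted with a 4-parameter Hill model.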
# [8] = system: CRL-7250; assay: Cytotoxic Profiling of Annotated Libraries Using Quantitative High-Throughput Screening (AID 1296008); settings: Five cell lines viability, CellTiter-Glo ATP luminescence, 48-72 h; max response: hits give low values; further: nearly all actives have a fitted effect of over 60% in size; further: potency means the concentration at half of the fitted maximal effect; on max response: on the % scale 0 is the no-effect control and ±100 the full control effect
# How it was run: (§1)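 Compounds were pin-transferred onto cells and incubated 48 or 72 hr at 37 degree Celsius, 95% humidity. CellTiter-Glo was added, plates sat 10 min at room temperature, then ATP-coupled luminescence was imaged as the viability read-out.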
# [9] = system: HEK293; assay: as above; settings: Five cell lines viability, CellTiter-Glo ATP luminescence, 48-72 h; max response: hits give low values
# How it was run: as §1
# [10] = system: HaCat; assay: as above; settings: Five cell lines viability, CellTiter-Glo ATP luminescence, 48-72 h; max response: hits give low values
# How it was run: as §1
# [11] = system: KB-3-1; assay: as above; settings: Five cell lines viability, CellTiter-Glo ATP luminescence, 48-72 h; max response: hits give low values
# How it was run: as §1
# [12] = system: NIH3T3; assay: as above; settings: Five cell lines viability, CellTiter-Glo ATP luminescence, 48-72 h; max response: hits give low values
# How it was run: as §1
# [13] = system: Es-2; assay: Primary qHTS to identify gynecologic anti-cancer compounds using libraries of approved drugs and bioactive compounds (AID 1345084); settings: Gynecologic cancer cell panel viability, ATPlite luminescence, 48 h; series mostly up to 57.5 µM; further: nearly all actives have a fitted effect of over 55% in size; further: potency means the concentration at half of the fitted maximal effect
# How it was run: (§2)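 Five-concentration response, 48 h; readout is ATP-driven luciferase luminescence.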
# [14] = system: Tov-21-G; assay: as above; settings: Gynecologic cancer cell panel viability, ATPlite luminescence, 48 h; series mostly up to 57.5 µM
# How it was run: as §2
# [15] = system: Tov112D; assay: as above; settings: Gynecologic cancer cell panel viability, ATPlite luminescence, 48 h; series mostly up to 57.5 µM
# How it was run: as §2
# [16] = system: C33A; assay: as above; settings: Gynecologic cancer cell panel viability, ATPlite luminescence, 48 h; series mostly up to 57.5 µM
# How it was run: as §2
# [17] = system: CASKI; assay: as above; settings: Gynecologic cancer cell panel viability, ATPlite luminescence, 48 h; series mostly up to 57.5 µM
# How it was run: as §2
# [18] = system: Hek293T; assay: as above; settings: Gynecologic cancer cell panel viability, ATPlite luminescence, 48 h, control line for the selectivity index; series mostly up to 57.5 µM
# How it was run: as §2
# [19] = system: OV90; assay: as above; settings: Gynecologic cancer cell panel viability, ATPlite luminescence, 48 h; series mostly up to 57.5 µM
# How it was run: as §2
# [20] = system: PA-1; assay: as above; settings: Gynecologic cancer cell panel viability, ATPlite luminescence, 48 h; series mostly up to 57.5 µM
# How it was run: as §2
structure (smiles),measurement,setting,value
CC[C@H](C)[C@H](NC(=O)[C@H]1CCCCN1C)C(=O)N(COC(=O)CC(C)C)[C@H](C[C@@H](OC(C)=O)c1nc(C(=O)N[C@@H](Cc2ccc(O)cc2)C[C@H](C)C(=O)O)cs1)C(C)C,Potency,[1],1.1 nM (active)
same,Potency,[2],0.3 nM (active)
same,"activity, negative = inhibition",[3],-5.19% [at 1.09 µM]
same,"activity change, negative = inhibition",[4],-13.5% [at 1.09 µM]
same,"activity change, negative = inhibition",[5],-4.53% [at 1.03 µM]
same,"activity change, negative = thiol reactive",[6],28.3% [at 1.02 µM]
same,"activity, negative = inhibition",[7],2.85% [at 1.03 µM]
same,Potency,[8],4.7 nM (active)
same,Potency,[9],0.4 nM (active)
same,max response,[10],-10.6%
same,Potency,[11],0.8 nM (active)
same,Potency,[12],1.2 nM (active)
same,Potency,[13],8.3 nM (active)
same,Potency,[14],5.2 nM (active)
same,Potency,[15],4.1 nM (active)
COC1CC(O[C@H]2CC[C@]3(C)C4CC[C@]5(C)[C@@H](C6=CC(=O)OC6)[C@@H](OC(C)=O)C[C@]5(O)C4CC[C@@H]3C2)OC(C)C1O[C@@H]1O[C@H](CO)[C@@H](O)[C@H](O)[C@H]1O (stereo partly specified),Potency,[1],383 nM (active)
same,Potency,[2],483 nM (active)
same,Potency,[3],inactive
same,Potency,[4],inactive
same,outcome,[5],inactive
same,Potency,[6],6300 nM (active)
same,Potency,[7],inactive
same,Potency,[8],385 nM (active)
same,Potency,[9],485 nM (active)
same,Potency,[10],1720 nM (active)
same,Potency,[11],862 nM (active)
same,max response,[12],4.46%
same,Potency,[16],631 nM (active)
same,Potency,[17],3160 nM (active)
same,Potency,[13],794 nM (active)
same,Potency,[18],1410 nM (active)
same,Potency,[19],3160 nM (active)
same,Potency,[20],1120 nM (active)
same,Potency,[14],562 nM (active)
same,Potency,[15],355 nM (active)
CN1C(=O)CN=C(c2ccccc2Cl)c2cc(Cl)ccc21,Potency,[1],inactive
same,Potency,[2],inactive
same,Potency,[3],inactive
same,Potency,[4],inactive
same,outcome,[5],inactive
same,Potency,[6],inactive
same,Potency,[7],inactive
same,outcome,[8],inactive
same,max response,[9],-5.69%
same,max response,[10],2.59%
same,max response,[11],-0.99%
same,max response,[12],4.35%
same,Potency,[16],inactive
same,Potency,[17],inactive
same,Potency,[13],inactive
same,Potency,[18],inactive
same,Potency,[19],inactive
same,Potency,[20],inactive
same,Potency,[14],inactive
same,Potency,[15],inactive
CC(=O)OC[C@]12C[C@H](OC(=O)CC(C)C)C(C)=C[C@H]1O[C@@H]1[C@H](O)[C@@H](O)[C@@]2(C)[C@]12CO2,Potency,[1],25.2 nM (active)
same,Potency,[2],17.8 nM (active)
same,Potency,[3],inactive
same,Potency,[4],inactive
same,outcome,[5],inactive
same,Potency,[6],inactive
same,Potency,[8],142 nM (active)
same,Potency,[9],25.2 nM (active)
same,Potency,[10],252 nM (active)
same,Potency,[11],39.9 nM (active)
same,Potency,[12],100 nM (active)
same,Potency,[17],224 nM (active)
same,Potency,[13],178 nM (active)
same,Potency,[18],79.4 nM (active)
same,Potency,[14],355 nM (active)
same,Potency,[15],316 nM (active)
